{
  "source": "PubChem BioAssay AID686978",
  "about": "(National Center for Advancing Translational Sciences (NCATS), 2013)",
  "note": "Several values for one entry are separate records, joined by “and”; a condition that tells them apart may be missing. Identical values can stand only once. The whole screen tested about 420,000 compounds, of which about 64,000 (15%) were called active. Inconclusive results (about 27%) are left out. The full list was thinned out, with actives kept by preference. A number with no mark means an inactive call. Calls follow the shape of the dose curve; as a rule, active = well fitted inhibition curve with a large enough effect; inconclusive = small, poorly fitted or top-dose-only effect; inactive = flat fitted curve, though single readings scatter. % is scaled to controls: 0 for no effect and ±100 for the full control effect; potency is read from the fitted curve at half-maximal effect.",
  "data": [
    {"assay": "qHTS for Inhibitors of human tyrosyl-DNA phosphodiesterase 1 (TDP1): qHTS in cells in absence of CPT; also: nearly all actives have a fitted effect of over 55% in size", "details": "DT40 Tdp1-/- hTDP1 cells, no CPT, ATP luminescence, 48 h; series mostly up to 46.2 µM; activity change, negative = growth inhibition: at the top concentration", "excerpt": "Human tyrosyl-DNA phosphodiesterase 1 (TDP1) is a novel repair gene, and we propose to use it as a new target for anticancer drug development. TDP1 is not an essential protein, but under treatment with topoisomerase I poison (camptothecin: CPT), TDP1 works as a critical factor for cell survival. To directly identify novel TDP1 inhibitors active in a cellular environment, we have knocked-out the Tdp1 gene in chicken DT40 cells (Tdp1-/-) and generated a complemented counterpart cells that contains a stable transfection of the human TDP1 gene (Tdp1-/-;hTDP1 cells). For the primary screen, Tdp1-/-;hTDP1 cells will be exposed to small molecules in the presence or absence of CPT, and their growth kinetics will be evaluated after 48 hours by measuring ATP activity. […] The hit compounds will then be evaluated in the presence or absence of CPT using Tdp1-/- cells. […] In tertiary assays, biochemical gel-based assays will be used to assess whether the hit compounds specifically target TDP1.\nTo this end, we have screened this cell line against the MLSMR in two primary screens. In one screen we add CPT and in the other we screen in the absence of CPT; this AID represents the screen where CPT was absent.\nNIH Chemical Genomics Center [NCGC]\nNIH Molecular Libraries Probe Centers Network [MLPCN]\nAssay Submitter (PI): Yves Pommier, NCI\nDT40-hTDP1 cells without 20 nM Camptothecin (add 20 microL of DMSO in 1 L of cell culture medium) were dispensed at 400 cells/5microL/well in tissue culture treated 1536-well white wall/solid bottom assay plates (Greiner Bio-One North America, NC, U.S.A.) using a Multidrop Combi 8 channel dispenser (Thermo Fisher, Waltham, MA, USA). 23 nL compounds and controls were transferred using the pin tool (Kalypsys, San Diego, CA, USA) to the assay plates. The assay plates were then incubated at 37 masculineC for a minimum 48 hr. Three microL of Cell Titer Glo solution was added to the plates and incubated at RT in dark for 30 min. Luminescence was read using ViewLux (Perkin Elmer) with 1 sec exposure slow speed, high gain and 2x binning.", "values": [
      {"smiles": "CCN(CC)C(=O)c1ccc(NC(=O)c2cc(-n3cnnc3)ccc2Cl)cc1", "activity change, negative = growth inhibition": "-6.17%"},
      {"smiles": "CC1=CC(=O)C2=C(C)C[C@H](O)[C@H]3[C@H](C)C(=O)O[C@@H]3C12", "note": "(some centres undefined)", "activity change, negative = growth inhibition": "-4.46%"},
      {"smiles": "O=[N+]([O-])c1cnc2ccc3ccccc3c2c1", "activity change, negative = growth inhibition": "-17.9%"},
      {"smiles": "CNP1(NC)=Nc2nn(-c3ccccc3)c(N)c2C(c2ccccc2)=N1", "activity change, negative = growth inhibition": "-8.1%"},
      {"smiles": "Cc1ccc(C(C)C)c(OCC(=O)N2CCN(CC(=O)N3CCOCC3)CC2)c1", "activity change, negative = growth inhibition": "-17.4%"},
      {"smiles": "O=c1[nH]c(O)c(C=Nc2cc(F)cc(F)c2)c(=O)[nH]1", "activity change, negative = growth inhibition": "-3.87%"},
      {"smiles": "Cc1nc2ccccc2c(=O)n1-c1ccc(Cl)cc1Cl", "Potency": "23.1 µM (active)"},
      {"smiles": "Cn1c(O)c(C=NCCN2CCNCC2)c(=O)n(C)c1=O", "activity change, negative = growth inhibition": "-2.35%"},
      {"smiles": "C[C@]12CCC3C(CC[C@H]4[C@H](O)[C@H](O)CC[C@]34C)C1CCC2=O", "note": "(some centres undefined)", "Potency": "13 µM (active)"},
      {"smiles": "O=C(COc1ccccc1Cl)Nc1ccc2nc(SCC(=O)N3CCCC3)sc2c1", "Potency": "16.4 µM (active)"},
      {"smiles": "CCN1c2nc3c(C)cccn3c(=O)c2CC2(C(=O)N(C)C(=O)N(C)C2=O)C1C", "note": "(centres undefined)", "activity change, negative = growth inhibition": "-4.11%"},
      {"smiles": "O=C(NC(=S)N1C[C@H]2C[C@H](C1)c1cccc(=O)n1C2)c1ccc(F)cc1", "activity change, negative = growth inhibition": "-2.67%"},
      {"smiles": "Cc1c(C(=O)O)cccc1-n1c(C)cc(/C=C2\\C(=O)NC(=O)N(c3ccc4c(c3)OCO4)C2=O)c1C", "activity change, negative = growth inhibition": "0.106%"},
      {"smiles": "CCN1C(=O)C(=Cc2c(C)n(CC(=O)NCC3CCCO3)c3ccccc23)C(=O)N(CC)C1=S", "note": "(centres undefined)", "Potency": "inactive"},
      {"smiles": "CCC1(C)CC(CCNCc2ccc(N(C)C)cc2)(c2ccc(F)cc2)CCO1", "note": "(centres undefined)", "Potency": "16.4 µM (active)"},
      {"smiles": "COC([CH2][Hg])CNC(=O)c1ccccc1OCC(=O)O", "note": "(centres undefined)", "Potency": "1.68 µM (active)"},
      {"smiles": "NC(=O)Nc1cccc(C(F)(F)F)c1", "activity change, negative = growth inhibition": "-1.7%"},
      {"smiles": "CC(C)=C[C@@H]1[C@@H](C(=O)OCc2coc(Cc3ccccc3)c2)C1(C)C", "activity change, negative = growth inhibition": "-4.94%"},
      {"smiles": "c1cncc(CNC2=NCCC2)c1", "activity change, negative = growth inhibition": "-15%"},
      {"smiles": "CN(Cc1cccc2ncccc12)C(=O)c1cnn(-c2nccc(-c3ccccc3F)n2)c1C1CC1", "Potency": "3.66 µM (active)"},
      {"smiles": "COc1ccc(C)cc1N(CC(=O)N1CCC(C)CC1)S(=O)(=O)c1ccc(C)cc1", "Potency": "13 µM (active)"},
      {"smiles": "Cc1ccc(C)c(NS(=O)(=O)c2ccc(OCC(=O)NCc3cccnc3)cc2)c1", "Potency": "inactive"},
      {"smiles": "COc1cc(OC)cc(C2(C#N)CCN(C)CC2)c1", "activity change, negative = growth inhibition": "6.77%"},
      {"smiles": "CCCOC(=O)C1C2c3ccccc3C(c3ccccc32)C1C(=O)O", "note": "(centres undefined)", "activity change, negative = growth inhibition": "-12.7%"},
      {"smiles": "CCC1(CC(C)c2ccccc2)C(=O)NC(=O)NC1=O", "note": "(centres undefined)", "activity change, negative = growth inhibition": "-14.9%"},
      {"smiles": "Cc1ccccc1N1C(=O)NC(=O)/C(=C\\c2cc(C)n(C)c2C)C1=O", "activity change, negative = growth inhibition": "0.262%"},
      {"smiles": "Cc1ccc(Cn2c(C)c3cnn(CC(=O)N4CCC5(CC4)OCCO5)c(=O)c3c2C)cc1", "Potency": "14.6 µM (active)"},
      {"smiles": "O=C(O)c1cc[c]([Sb](=[O])([OH])[OH])cc1[N+](=O)[O-]", "activity change, negative = growth inhibition": "1.08%"},
      {"smiles": "CSc1nc2ccc(C)cc2c(=O)n1-c1cccnc1", "activity change, negative = growth inhibition": "-9.55%"},
      {"smiles": "COc1ccccc1C(=O)N[C@@H]1c2ccccc2C2(CCN(Cc3nc(C(C)C)cs3)CC2)[C@H]1O", "Potency": "1.64 µM (active)"},
      {"smiles": "C[C@@H]1CC[C@@]2(OC1)O[C@H]1C[C@H]3[C@@H]4CC=C5C[C@@H](O)[C@H](O)C[C@]5(C)C4CC[C@]3(C)[C@H]1[C@@H]2C", "note": "(some centres undefined)", "Potency": "18.4 µM (active)"},
      {"smiles": "COc1ccc(C(=O)C2CCCN(Cc3ccc(C)s3)C2)cc1OC", "note": "(centres undefined)", "Potency": "14.6 µM (active)"},
      {"smiles": "CCOP(=O)(OCC)C(NC(=O)NC)C(N)=O", "note": "(centres undefined)", "activity change, negative = growth inhibition": "20.8%"},
      {"smiles": "CCOC(=O)C1(c2ccccc2)CCN(CC(O)c2ccc(NC(C)=O)cc2)CC1", "note": "(centres undefined)", "activity change, negative = growth inhibition": "-18.1%"},
      {"smiles": "CN(C)/C=C(\\C=[N+](C)C)c1[nH]ncc1[N+](=O)[O-]", "activity change, negative = growth inhibition": "7.97%"},
      {"smiles": "O=C1C2CCN(CC2)C1(CO)CO", "Potency": "5.96 µM (active) and 4.61 µM (active)"},
      {"smiles": "CC(C)c1ccc(-n2c(O)c(/C=N/N3CCOCC3)c(=O)[nH]c2=S)cc1", "activity change, negative = growth inhibition": "-8.98%"},
      {"smiles": "CCOP(=S)(OCC)C(O)CCCCCn1c(=O)c(F)cn(C2CCCO2)c1=O", "note": "(centres undefined)", "activity change, negative = growth inhibition": "-6.96%"},
      {"smiles": "O=C1NC(=O)C(Cc2ccccc2)C(=O)N1", "activity change, negative = growth inhibition": "5.35%"},
      {"smiles": "COc1cccc(C(=O)N2C[C@H]3C[C@@H](C2)c2cccc(=O)n2C3)c1", "Potency": "inactive"},
      {"smiles": "CC(=O)c1c(O)c(C)c(O)c(Cc2c(O)c3c(c(C(=O)/C=C\\c4ccccc4)c2O)OC(C)(C)C=C3)c1O", "Potency": "13.3 µM (active)"},
      {"smiles": "CCCCC/C=C\\C/C=C\\C/C=C\\CCCCCCC(=O)NCCO", "activity change, negative = growth inhibition": "-2.66% [at 4.12 µM]"},
      {"smiles": "O=c1[nH]c2ccccc2n1C1CCN(C(c2ccccc2)c2nnnn2Cc2ccccc2)CC1", "note": "(centres undefined)", "Potency": "14.6 µM (active)"},
      {"smiles": "C#C[C@]1(OC(=O)CCCCCC)CC[C@H]2[C@@H]3CCC4=CC(=O)CC[C@@H]4[C@H]3CC[C@@]21C", "activity change, negative = growth inhibition": "-21.7%"},
      {"smiles": "CC(C)N(CC#CCC1(O)c2ccccc2-c2ccccc21)C(C)C", "activity change, negative = growth inhibition": "-24.2%"},
      {"smiles": "CCCCCn1c(=O)c(C(=O)Nc2c(C)n(C)n(-c3ccccc3)c2=O)c(O)c2ccccc21", "Potency": "4.61 µM (active)"},
      {"smiles": "CN(C)S(=O)(=O)c1cc(C(=O)N2CCC(C(=O)O)(c3ccccc3)CC2)ccc1Cl", "activity change, negative = growth inhibition": "-3.11%"},
      {"smiles": "O=C(Cc1ccc(Cl)cc1)NCCN1CCN(C(=O)Cc2ccc(Cl)cc2)CC1", "activity change, negative = growth inhibition": "-19.8%"},
      {"smiles": "C/C(=C\\C=C/[C@@H](C)C(=O)O)[C@H]1CN[C@H](C(=O)O)[C@@H]1CC(=O)O", "activity change, negative = growth inhibition": "-13%"}
    ]}
  ]
}
